From the supplement of paper PMC6555819

These sequences were tested on VDR:RXRa (NR concentration 270 nM, RXRa partner concentration 90 nM) (assay: PBM binding z-score (relative to random genomic background probes); higher = stronger binding; sequences stand for … in GC…GCGATTGACAGCGTAGAATGAAGG).
Experimental: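 Protein-binding microarray (Agilent 4x180K custom design, double-stranded 60-nt probes: 5' GC cap, 34-nt variable region, 24-nt constant primer region; full probe sequence given). Purified or IVT nuclear receptor:RXRα heterodimers (3:1 NR:RXRα, mostly 270:90 nM) or homodimers were incubated for 1 h in PBS with 2% milk and no ligand, then detected with Alexa488 antibodies. Fluorescence from o1-orientation probes (~5 replicates averaged) was converted to z-scores against 500 random hg19 background probes. Variable regions are seed direct-repeat (DR0–DR5) sites, all their single-nucleotide variants and half-site ablations.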

Sequence	PBM binding z-score
ATATGTAGGTTAGGGTTATTCAGAAAGTAGGGAA	1.94
ATATGTAGGTTAGGGGCATTCAGAAAGTAGGGAA	1.44
TCTAGTTGGTCACGGGGGTCACACACGACGGGTA	6.57
TATACAGGGTCTAAGGCCAGAGTACGAATGTCGA	0.486
TGAATGAAGTTAAAGATCAGGGAACGTGGCGTCG	-0.41
GATACGGGGTCAGCTAGAGGCCAGAGTATGGAAA	5.72
CGATGTAGGTTAAGGGGGTCATTCAGTTTGAAAG	7.68
TCGAGTAGGTTACGCGGGCATTCAGGGATGAAGA	-0.157
CCGAGTAGGTTACGAGGGGGGATTCAGTGCGAAT	3.17
ATCGAAAGGTCGACGAGGTGAGTATGCACCGTTT	5.27
TAGCCTAGGTCATGGGCCTGTATACCACGCGAAC	1.98
TCGAGTAGGTTACGTGGGCATTCAGGGATGAAGA	0.00981
TCTAGCTGGTCACGGAGGTCACACACGACGGGTA	6.05
ACTAGTAGGCCAAGGGTCACTCAAGATTAGTCCG	2.93
TCTAGTTGGTCACGGAGGTCACACGCGACGGGTA	5.87
CTATGTAGGTTGAGGGGGTCATTCAGTTTGAAAG	7
TCGAGTAGCTTACGGGGGCATTCAGGGATGAAGA	2.45
AGAATGAGGTTACCAAAGATCAGTGAAACGCTTG	1.45
TATCCTAGGTCAGATCGGGCCAGTATACGCTATA	1.51
CGTCCAAGGTCATGGGAGGTCAGTGAAGACAGAT	7.07

Sequence	PBM binding z-score
CTAACTAGGTCACGAAAGGTCAAAGTCGAATGAC	6.76
CAAACTAGGTCAAAGGTCAAAGACGAGCCAACCA	6.69
CGCACTAGGTCAAAGGACAGTGAAAGGCGACGTA	1.35
CGAACTAGGTCTCCAGGACAGTGAAGAGGTTGGA	-0.586
TCGAGTTGGTTACGGGGGCATTCAGGGATGAAGA	3.63
CGAACTAGGTCCAAGGACAGTGAAAGGCGACGTA	-0.332
AGTCAAATTTCATCTAGGTAACGTAAGATATGCT	0.0583
CCGCGTAGGTTACGAGGGGGCATTCAGTGCGAAT	5.31
CTATGTAGGTTAAGGGGGTCATCCAGTTTGAAAG	7.32
CCTAGTTGGTCAAGGTAACACACGCTATAGGTAC	0.707
CGAACTAGGTTACCAGGACAGTGAAGAGGTTGGA	-0.164
CCTAGTTGGGCAGGAGGTCACACACCGGATATGA	3.09
GCTCGGAGGACAAGGTCACAGCTTTGTCCGTAGA	3.47
TCATATAGGTAATAAAGGTGAAAGTCGGCATCTA	1.42
GCTGCTAGGTCAACTGATGGTGAGCTAAAGCTCG	1.13
CCTACTGGGCCAAAGGCCATTGATTCCAATGCTC	-0.327
TCGAGTAGGTTACGGGGGCGTTCAGGGATGAAGA	3.7
CTCGAAAGGTCGGTTGAGGTGAGTAAACGGATAA	2.11
TCGGGTAGGTTACGGGGGCATTCAGGGATGAAGA	4.77
CAAACTAGGTCACAGAGGTCAAACTCCGTGCGTA	8.03
